This note sets out measurements from ChEMBL document CHEMBL3988442, “University of Dundee, Small-Polar-MMV Screening Library” (2021).

In the test the target is AMP-activated protein kinase, AMPK (Homo sapiens) (UniProt P54646+O43741+P54619+Q9UGJ0+Q9Y478+Q13131+Q9UGI9). Kind of test: AMP-dependent Kinase enzyme assay. An in vitro enzyme assay that detects ADP turnover that is directly proportional to AMPK activity. This uses naive AMPK that is activated during the assay with MK-8722. It is filed as functional. Also noted: scale not given: direction of the effect not stated beside the values. As to conditions: 30 µM.
Regarding `O=C(CC1COCCN1)N1CCC2(CCc3ccccc32)CC1` (stereo not given), the Percent Effect is -0.69%.
`Cc1nccn1CCCN1CCCC(c2nccn2CC2CCC2)C1` (stereo not given): the Percent Effect was determined as 1.25%.
The same measure for `CC(C(=O)Nc1cccc(F)c1)N(C)CCN1CCOCC1` (stereo not given): 0.543%.
For `COc1ccc(OC)c(-c2cc(C(=O)NCC3(CO)CC3)n(C)n2)c1`, the Percent Effect was -3.88%.
As for `COC(=O)CCN(C)C(=O)c1csc(Cc2ccccc2F)n1`, the Percent Effect is -2.56%.
Regarding `Cc1csc(NC(=O)NCCCN2CCC(C(N)=O)CC2)n1`, the Percent Effect amounted to 1.03%.
Consider `CCCN(CC(F)(F)F)S(=O)(=O)c1cc(C(N)=O)n(C)c1`, for which the Percent Effect was -4.23%.
Take `COCC(NC(=O)c1cc(NC(C)=O)ccc1Cl)c1ccccn1` (stereo not given): the Percent Effect came to 1.62%.
Regarding `CC(NCc1ccnc(OC2CCC2)c1)c1cnn(C)c1` (stereo not given), the Percent Effect was found to be 6.18%.
Turning to `Cc1ccc(C(NC(=O)CCCN2CCCCC2)C(=O)O)cc1` (stereo not given), the Percent Effect turned out to be 11.8%.
As for `CSc1ccc(C(=O)C2CCCN(C(=O)CCCn3cncn3)C2)cc1` (stereo not given), the Percent Effect was determined as 9.79%.
`CCOC(=O)C(C)Nc1ccc(CCN2CCOCC2)cc1` (stereo not given): the Percent Effect was -1.34%.
On to `Cc1cc(Cl)c(C)c(S(=O)(=O)N2CCN(Cc3ccncc3)CC2)c1Cl`, for which the Percent Effect is -2.88%.
`N#CC1COCCN1C(=O)c1ccc2cc[nH]c2c1` (stereo not given): the Percent Effect turned out to be 6.24%.
The value for `Oc1c(F)cc(CNc2cccc(-c3nnc[nH]3)c2)cc1F` was 40.3%; that for `CC(C)c1noc(OCC(=O)N2CCCCC2C)n1` (stereo not given) was -1.04%.
In the case of `CN1CCN(c2ccc(F)cc2NC(=O)NCc2ccon2)CC1`, the Percent Effect is 4.16%.
The same measure for `CC(NC(=O)Nc1ccc(-c2csnn2)cc1)C(=O)NC(C)(C)C` (stereo not given): -8.32%.
`CC(C)c1ccc(/C=C/CC(=O)NC2CCN(C(N)=O)C2)cc1` (stereo not given): the Percent Effect worked out at 1.32%.
`CCCc1nn(Cc2ccc(Br)s2)c(=O)o1`: the Percent Effect was 9.29%.
